Where “and” joins values, the source holds several entries; their conditions need not be identical. Identical values can stand only once. Results filed as inconclusive are left out. A call without a number means that no potency is given here. Calls of active or inactive are those of the source. Unless noted, calls come from the whole dose curve; as a rule, active = well fitted curve in the direction sought with a large enough effect; inconclusive = small, poorly fitted or top-dose-only effect, or another doubt; inactive = no such curve, though single readings can be large; an effect the other way counts as inactive or inconclusive.
Legend:
[1] = target: Arylsulfatase A (Homo sapiens) (UniProt P15289); assay: qHTS screen for enhancers of Arylsulfatase A (ASA1): LOPAC Validation Assay (AID 720538)
Arylsulfatase A (Homo sapiens), sequence (P15289 whole entry, looked up): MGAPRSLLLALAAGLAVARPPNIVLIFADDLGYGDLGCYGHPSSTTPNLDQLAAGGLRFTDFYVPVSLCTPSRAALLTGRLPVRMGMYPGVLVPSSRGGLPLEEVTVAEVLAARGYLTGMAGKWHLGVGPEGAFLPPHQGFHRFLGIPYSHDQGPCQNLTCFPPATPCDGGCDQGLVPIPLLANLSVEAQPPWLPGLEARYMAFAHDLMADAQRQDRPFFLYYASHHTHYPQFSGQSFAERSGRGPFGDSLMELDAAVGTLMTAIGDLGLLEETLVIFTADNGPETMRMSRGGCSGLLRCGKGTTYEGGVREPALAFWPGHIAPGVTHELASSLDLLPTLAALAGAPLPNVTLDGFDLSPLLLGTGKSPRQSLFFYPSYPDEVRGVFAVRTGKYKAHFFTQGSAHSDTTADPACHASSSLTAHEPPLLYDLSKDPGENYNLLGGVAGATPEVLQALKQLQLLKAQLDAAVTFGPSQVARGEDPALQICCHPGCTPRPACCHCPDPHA
Method in brief: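 Cell-based enhancement test: residual ASA activity in SV40-transformed I179S patient fibroblasts is measured by pNCS turnover (0.5mM final, 14h, room temperature) following 48h compound incubation; higher fluorescence indicates activation.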

[2] = qHTS for compounds that reverse cellular toxicity of Amyloid beta (A-beta) peptide in yeast: LOPAC Validation Assay (AID 720559)
Method in brief: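 Here, A-beta-toxic yeast grow with test compounds at 30 C for 48 hr before optical density at 600 nm is recorded; data are normalized against DMSO and the FeCl3-clioquinol control.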

[3] = qHTS for Activators of Parkin Expression: LOPAC Validation Assay (NLuc Reporter) (AID 720572)
Method in brief: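 Parkin promoter-driven FLuc/NLuc neuronal reporter cells; 24 h plating, 7-pt dose response, 24 h at 37 C/5% CO2; FLuc then NanoLuc reagent, 10 min each, luminescence; DMSO/positive control normalized.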

[4] = qHTS for Activators of Parkin Expression: LOPAC Validation Assay (FLuc Reporter) (AID 720573)
Method in brief: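 Readout is FLuc luminescence from neuronal reporter cells (Parkin promoter, FLuc plus NLuc) after 24 h compound exposure in dose response. Values normalized to neutral DMSO and positive-control compounds.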

[5] = target: T1, Hexokinase-4 (Homo sapiens) + Glucokinase regulatory protein (Homo sapiens) (UniProt P35557+Q14397); assay: qHTS assay for inhibitors of recombinant human GCK-GKRP interaction: Diaphorase-coupled assay (AID 743205)
T1 sequence (P35557 whole entry, looked up): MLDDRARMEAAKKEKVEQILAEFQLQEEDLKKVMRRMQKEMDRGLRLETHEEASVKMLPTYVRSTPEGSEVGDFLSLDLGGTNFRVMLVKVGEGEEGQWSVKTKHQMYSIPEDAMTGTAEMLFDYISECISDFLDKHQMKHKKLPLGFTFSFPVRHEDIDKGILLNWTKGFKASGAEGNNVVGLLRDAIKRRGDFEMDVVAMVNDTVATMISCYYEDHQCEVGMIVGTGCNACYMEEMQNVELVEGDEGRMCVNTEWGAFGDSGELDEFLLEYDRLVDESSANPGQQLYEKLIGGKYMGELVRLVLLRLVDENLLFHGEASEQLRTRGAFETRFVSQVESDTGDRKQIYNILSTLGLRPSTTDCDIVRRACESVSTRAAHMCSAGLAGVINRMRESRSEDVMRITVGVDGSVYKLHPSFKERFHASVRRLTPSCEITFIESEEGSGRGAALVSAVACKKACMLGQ
T1 sequence (Q14397 whole entry, looked up): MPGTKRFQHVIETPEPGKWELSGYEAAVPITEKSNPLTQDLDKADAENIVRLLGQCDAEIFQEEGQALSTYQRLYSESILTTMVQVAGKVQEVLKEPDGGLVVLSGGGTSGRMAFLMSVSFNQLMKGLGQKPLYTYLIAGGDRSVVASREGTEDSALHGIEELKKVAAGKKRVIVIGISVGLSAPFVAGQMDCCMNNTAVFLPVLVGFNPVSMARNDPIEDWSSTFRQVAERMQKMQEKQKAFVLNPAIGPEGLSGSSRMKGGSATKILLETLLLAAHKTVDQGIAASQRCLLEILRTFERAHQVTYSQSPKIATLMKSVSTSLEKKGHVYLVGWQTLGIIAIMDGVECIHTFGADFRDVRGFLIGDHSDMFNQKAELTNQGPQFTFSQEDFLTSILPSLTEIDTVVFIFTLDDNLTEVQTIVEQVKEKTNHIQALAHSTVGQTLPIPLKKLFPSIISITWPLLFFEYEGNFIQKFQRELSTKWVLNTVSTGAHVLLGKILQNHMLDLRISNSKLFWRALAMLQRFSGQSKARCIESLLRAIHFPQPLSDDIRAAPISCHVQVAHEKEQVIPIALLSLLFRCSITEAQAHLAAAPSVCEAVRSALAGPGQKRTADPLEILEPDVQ
Method in brief: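 Signal derives from resorufin generated by diaphorase, linked to GCK turnover of glucose (5 mM) and ATP (0.4 mM). Enzyme complex was added after a 20-minute compound preincubation and monitored for 30 minutes.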

[6] = target: T1, Hexokinase-4 (Homo sapiens) + Glucokinase regulatory protein (Homo sapiens); assay: qHTS assay for inhibitors of recombinant human GCK-GKRP interaction: ADP-Glo assay (AID 743206)
Method in brief: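 GST-GCK and FLAG-GKRP (15 nM each in the dispensed mix, with 2 uM S6P) react with 0.4 mM ATP and 5 mM glucose (final) in Hepes pH 7.6 for 60 min at room temperature. ADP is measured by ADP-Glo luminescence.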

[7] = target: T1, Hexokinase-4 (Homo sapiens) + Glucokinase regulatory protein (Homo sapiens); assay: qHTS assay for inhibitors of recombinant human GCK-GKRP interaction: HTRF assay (AID 743207)
Method in brief: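 Titration screening format: recombinant GST-GCK and FLAG-GKRP at 5 nM, S6P at 2 uM, labelled anti-tag antibodies, 60 min at RT, dual-wavelength HTRF readout.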

[8] = qHTS Assay for Identifying Gametocytocidal Compounds (AID 743244); note: potency is the fitted concentration of half-maximal effect;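 for max response: actives lower the fluorescent signal which means gametocytes are killed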; details: P. falciparum 3D7 stage III-V gametocytes, alamarBlue, 72 h; max response: stronger effect = lower value
Method in brief: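 Compounds are pinned into medium, gametocytes (stage III–V, 3D7, 20,000 cells/well) added, and plates held 72 h at 37 °C in 5% CO2. AlamarBlue follows for 24 h before fluorescence reading.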

[9] = qHTS profiling for inhibitors of Plasmodium falciparum (3D7) proliferation (AID 743322);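 note: infected erythrocytes exposed to compound for 72 h before lysis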; details: P. falciparum 3D7 proliferation, at 28.7 µM (top of the series)
Method in brief: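 Erythrocytes infected with P. falciparum (0.3% parasitemia, 2.5% hematocrit) incubated with compounds 72 h at 37 C, 5% CO2. Lysis with saponin/Triton buffer containing SYBR Green I, overnight at room temperature in the dark; DNA fluorescence (485/535 nm) normalised to 0.29 uM artemisinin and DMSO.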

[10] = qHTS profiling for inhibitors of Plasmodium falciparum (DD2) proliferation (AID 743323; call rule not given here); details: at 28.7 µM (top of the series), lower = more inhibition
Method in brief: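 P. falciparum Dd2-infected erythrocytes (0.3% parasitemia, 2.5% hematocrit) exposed 72 h at 37 C, 5% CO2. Lysis with SYBR Green, overnight at room temperature, fluorescence 485/535 nm; normalized to 0.29 uM artemisinin and DMSO.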

[11] = qHTS profiling for inhibitors of Plasmodium falciparum (HB3) proliferation (AID 743324); details: Plasmodium falciparum HB3 blood-stage proliferation; at 28.7 µM (top of the series)
Method in brief: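 P. falciparum HB3 grown in erythrocytes (0.3% parasitemia, 2.5% hematocrit final) with compound for 72 h at 37 C, 5% CO2. Parasite DNA detected by SYBR Green after saponin/triton lysis overnight; normalized to 0.29 uM artemisinin and DMSO.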

Row | Compound | Potency [1] | outcome [2] | outcome [3] | Potency [4] | Potency [5] | Potency [6] | Potency [7] | max response [8] | Potency [8] | remaining parasite growth % (stronger effect = lower value) [9] | activity, percent of control [10] | remaining proliferation (% of control), lower = more inhibition [11]
1 | NC(CO)C(=O)NNCc1ccc(O)c(O)c1O (centres undefined) | inactive | inactive | inactive | inactive | inactive | inactive | inactive | 0.751% (inactive) |  |  |  | 
2 | COc1ccccc1OCCNCC(O)COc1cccc2[nH]c3ccccc3c12 (centres undefined) |  | inactive | inactive | inactive | inactive | inactive | inactive | 6.87% (inactive) and 32.1% (inactive) |  |  |  | 
3 | CN1CCN2c3ccccc3Cc3ccccc3C2C1 (centres undefined) |  | inactive | inactive | inactive | inactive | inactive | inactive | 25.6% (inactive) |  |  |  | 
4 | CCOC(=O)c1ncn2c1CN(C)C(=O)c1cc(F)ccc1-2 |  | inactive | inactive | inactive | inactive | inactive | inactive | 2.86% (inactive) and 37.5% (inactive) |  |  |  | 
5 | COc1cc2nc(N3CCN(C(=O)c4ccco4)CC3)nc(N)c2cc1OC |  | inactive | inactive | inactive | inactive | inactive | inactive |  | 11.2 µM (active) |  |  | 
6 | CN(CCOc1ccc(NS(C)(=O)=O)cc1)CCc1ccc(NS(C)(=O)=O)cc1 |  |  |  |  |  |  |  | 1.01% (inactive) |  |  |  | 
7 | COc1cc2nc(N3CCN(C(=O)C4COc5ccccc5O4)CC3)nc(N)c2cc1OC (centres undefined) |  | inactive | inactive | inactive | inactive | inactive | inactive | 2.28% (inactive) |  |  |  | 
8 | CC1(C)O[C@H]2CC(=O)OC[C@]23[C@H]2CC[C@@]4(C)[C@H](c5ccoc5)OC(=O)[C@H]5O[C@]54[C@]2(C)C(=O)C[C@@H]13 |  |  |  |  |  |  |  | 0.83% (inactive) |  |  |  | 
9 | COc1ccccc1OCC(O)CN1CCN(CC(=O)Nc2c(C)cccc2C)CC1 (centres undefined) |  | inactive | inactive | inactive | inactive | inactive | inactive | 19.4% (inactive) and 42.5% (inactive) |  |  |  | 
10 | CN(C)c1nc(N(C)C)nc(N(C)C)n1 |  | inactive | inactive | inactive | inactive | inactive | inactive | 17.1% (inactive) and -2.91% (inactive) |  |  |  | 
11 | Cc1cc(C(C)(C)C)c(O)c(C)c1CC1=NCCN1 |  | inactive | inactive | inactive | inactive | inactive | inactive | -1.21% (inactive) and 27.5% (inactive) |  |  |  | 
12 | CCC1(C)CC(=O)NC1=O (centres undefined) |  | inactive | inactive | inactive | inactive | inactive | inactive | 19% (inactive) and 33% (inactive) |  |  |  | 
13 | C[C@H]1c2cccc(O)c2C(O)=C2C(=O)[C@]3(O)C(O)=C(C(N)=O)C(=O)[C@@H](N(C)C)[C@@H]3[C@@H](O)[C@@H]21 |  | inactive | inactive | inactive | inactive | inactive | inactive | 18.1% (inactive) |  | 16.9% | 12.8% | 15.7%
14 | CN(C)CCC=C1c2ccccc2C=Cc2ccccc21 |  | inactive | inactive | inactive | inactive | inactive | inactive |  | 10 µM (active) |  |  | 
15 | O=C1Cc2cc(CCN3CCN(c4nsc5ccccc45)CC3)c(Cl)cc2N1 |  | inactive | inactive | inactive | inactive | inactive | inactive | -0.117% (inactive) and 9.6% (inactive) |  |  |  | 
16 | CC12CC3CC(C)(C1)CC(N)(C3)C2 |  | inactive | inactive | inactive | inactive | inactive | inactive | 12.5% (inactive) |  |  |  | 

From PubChem BioAssay (NCATS)
